Experiment [1] in a line: qHTS assay to identify aromatase inhibitors - cell viability counter screen (AID 743084).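 Also: cells stimulated with testosterone during compound exposure; nearly all actives have a fitted effect of over 55% in size.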 Also: potency is read from the fitted curve at half-maximal effect.
The target in experiment [2] is Aryl hydrocarbon receptor (Homo sapiens) (UniProt P35869). The experiment in a line: qHTS assay to identify small molecule that activate the aryl hydrocarbon receptor (AhR) signaling pathway (AID 743085). Also: nearly all actives have a fitted effect of over 15% in size. Also: potency is read from the fitted curve at half-maximal effect.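 As to activation: HG2L7.5c1 human HepG2 liver cells with stably integrated DRE-driven firefly reporter; series mostly up to about 70 µM.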 Put shortly: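 AhR agonist activity is inferred from enhanced light output of a DRE-controlled firefly luciferase reporter in HepG2 cells, measured with ONE-Glo following 24 h treatment at 37C.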

Experiment [3] can be described thus: qHTS assay to identify small molecule that activate the aryl hydrocarbon receptor (AhR) signaling pathway - cell viability counter screen (AID 743086). Also: nearly all actives have a fitted effect of over 45% in size. Also: potency is read from the fitted curve at half-maximal effect. Put shortly:
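HepG2-AhR-luc (HG2L7.5c1) cells, 4000/well, treated 24 h at 37 C with compound; viability measured as CellTiter-Fluor fluorescence after 30 min in the same wells as the luciferase read.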
Background: Quantitative high-throughput screening tests each substance at several concentrations.

In experiment [4] the target is Peroxisome proliferator-activated receptor gamma (Homo sapiens) (UniProt P37231). The experiment in a line: qHTS assay to identify small molecule agonists of the peroxisome proliferator-activated receptor gamma (PPARg) signaling pathway (AID 743094; active = well fitted activation curve with a large enough effect in the signal ratio in the repeat runs, not every such curve was filed as active; the % refers to the signal ratio; also: potency is read from the fitted curve at half-maximal effect). Put shortly: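 Following 5 h plating at 37C, PPARg-bla HEK293H cells receive compound or DMSO for 17 h; fluorescence intensity is recorded after LiveBLAzer B/G loading for 1 h at room temperature.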

The nature of experiment [5]: qHTS assay to identify small molecule antagonists of the peroxisome proliferator-activated receptor gamma (PPARg) signaling pathway - cell viability counter screen (AID 743194). Also: nearly all actives have a fitted effect of over 55% in size. Summed up:
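Cytotoxicity counter screen in PPARg-bla HEK293H cells, same wells as reporter assay. Compounds plus 50 nM rosiglitazone (final) for 17 h at 37 C, then viability read by CellTiter-Glo luminescence.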

Experiment [6] in a line: qHTS assay for small molecule agonists of the antioxidant response element (ARE) signaling pathway (AID 743202; active = well fitted activation curve with a large enough effect in the signal ratio in the repeat runs, not every such curve was filed as active; the % refers to the signal ratio; also: potency is read from the fitted curve at half-maximal effect). Put shortly: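 ARE-bla HepG2 cells (beta-lactamase reporter under the antioxidant response element), plated 5 hours, then exposed to compounds 16 hours at 37 C. LiveBLAzer B/G FRET substrate added for 2 hours at room temperature; fluorescence intensity read.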

A short description of experiment [7]: qHTS assay for small molecule agonists of the antioxidant response element (ARE) signaling pathway - cell viability counter screen (AID 743203; calls by dose curve; also: nearly all actives have a fitted effect of over 55% in size). Summed up: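 Compounds in DMSO were pinned onto ARE-bla HepG2 cells plated 5 hrs earlier at 2,000 cells/well. Sixteen hours later at 37C/5% CO2, CellTiter-Glo was added and luminescence measured after 30 min at room temperature.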

Experiment [8] in a line: qHTS assay for small molecule activators of the heat shock response signaling pathway - cell viability counter screen (AID 743209). Also: nearly all actives have a fitted effect of over 50% in size. Summed up:
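Counter screen for cytotoxicity in HeLa HSE-bla reporter cells. Treatment was 5 h at 37 C; viability was detected by luminescent ATP assay (CellTiter-Glo) in the same wells as the beta-lactamase read.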

Experiment [9] concerns the target Peroxisome proliferator-activated receptor gamma (Homo sapiens) (UniProt P37231). The experiment in a line: qHTS assay to identify small molecule antagonists of the peroxisome proliferator-activated receptor gamma (PPARg) signaling pathway (AID 743191; calls by dose curve; also: series mostly up to about 63 µM; nearly all actives have a fitted effect of over 30% in size). Put shortly: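 GeneBLAzer PPARg UAS-bla HEK293H cells, 5 h post-plating, exposed to compounds 17 h at 37C. LiveBLAzer B/G FRET substrate added for 1 h at room temperature; beta-lactamase reporter read by fluorescence intensity.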

Experiment [10] in a line: qHTS assay for small molecule activators of the heat shock response signaling pathway (AID 743210; active = well fitted activation curve with a large enough effect in the signal ratio in the repeat runs, with a control signal flat, not every such curve was filed as active; the % refers to the signal ratio; also: potency is read from the fitted curve at half-maximal effect; as to activation: series mostly up to about 63 µM). Summed up: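 HSE-bla HeLa cells (beta-lactamase reporter under heat shock response elements), plated overnight, then exposed to compounds 5 h at 37 C; LiveBLAzer B/G FRET substrate added, 2.5 h at room temperature, fluorescence intensity read.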

“And” between values parts separate entries of the source, which are not always exact repeats. Identical values can stand only once. Inconclusive results are not listed. Where a structure was tested more than once in an assay, its records may differ in their call. The source made the active and inactive calls. Unless noted, calls follow the shape of the dose curve; as a rule, active = well fitted curve in the direction sought with a large enough effect in the repeat runs; inconclusive = weak or mixed curves; inactive = no such curve, though single readings can be large; an effect the other way counts as inactive or inconclusive.

Chain of Peroxisome proliferator-activated receptor gamma (Homo sapiens) (P37231 whole entry, looked up): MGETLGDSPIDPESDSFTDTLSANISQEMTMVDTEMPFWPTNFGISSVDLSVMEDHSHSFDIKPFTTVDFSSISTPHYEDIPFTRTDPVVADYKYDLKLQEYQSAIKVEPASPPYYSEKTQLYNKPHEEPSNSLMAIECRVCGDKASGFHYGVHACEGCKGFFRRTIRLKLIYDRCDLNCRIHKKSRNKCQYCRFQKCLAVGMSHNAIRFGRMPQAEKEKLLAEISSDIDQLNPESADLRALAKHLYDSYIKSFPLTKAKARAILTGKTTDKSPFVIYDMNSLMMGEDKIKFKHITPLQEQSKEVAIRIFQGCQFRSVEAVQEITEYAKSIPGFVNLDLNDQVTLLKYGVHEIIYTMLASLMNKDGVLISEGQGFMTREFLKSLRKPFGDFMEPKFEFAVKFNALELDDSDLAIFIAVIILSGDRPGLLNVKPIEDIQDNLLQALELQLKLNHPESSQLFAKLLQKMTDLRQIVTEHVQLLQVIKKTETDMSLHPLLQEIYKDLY
Chain of Aryl hydrocarbon receptor (Homo sapiens) (P35869 whole entry, looked up): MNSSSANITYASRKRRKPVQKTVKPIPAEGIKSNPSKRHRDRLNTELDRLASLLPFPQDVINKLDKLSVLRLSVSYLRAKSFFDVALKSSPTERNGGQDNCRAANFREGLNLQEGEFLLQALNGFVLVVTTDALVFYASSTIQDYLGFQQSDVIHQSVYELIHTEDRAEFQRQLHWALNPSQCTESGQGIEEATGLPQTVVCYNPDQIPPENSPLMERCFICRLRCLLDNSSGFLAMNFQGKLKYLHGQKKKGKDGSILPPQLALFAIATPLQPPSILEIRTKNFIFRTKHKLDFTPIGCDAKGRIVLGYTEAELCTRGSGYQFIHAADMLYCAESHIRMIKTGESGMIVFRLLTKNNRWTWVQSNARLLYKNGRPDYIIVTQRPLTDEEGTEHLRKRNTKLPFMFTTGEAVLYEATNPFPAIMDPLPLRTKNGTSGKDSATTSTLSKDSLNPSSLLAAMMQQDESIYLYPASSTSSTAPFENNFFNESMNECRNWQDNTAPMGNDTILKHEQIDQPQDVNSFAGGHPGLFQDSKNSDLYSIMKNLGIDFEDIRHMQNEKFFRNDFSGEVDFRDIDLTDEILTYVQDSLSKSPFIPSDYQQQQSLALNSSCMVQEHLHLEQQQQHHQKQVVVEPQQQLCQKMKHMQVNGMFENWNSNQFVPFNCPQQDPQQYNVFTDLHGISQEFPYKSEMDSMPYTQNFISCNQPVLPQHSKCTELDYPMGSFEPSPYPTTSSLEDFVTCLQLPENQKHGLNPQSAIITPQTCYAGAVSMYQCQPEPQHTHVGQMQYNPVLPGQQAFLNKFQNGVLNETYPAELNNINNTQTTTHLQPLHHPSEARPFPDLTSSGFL

On to `CC(C)=CCC/C(C)=C\CO`, for which the Potency result in experiment [1], in experiment [2], in experiment [3], in [4], in experiment [5] and in experiment [6] was “inactive” throughout. Besides, the Potency entry in experiment [7] and in [8] was “inactive” throughout.
As to `Brc1cc(Oc2cc(Br)c(Br)c(Br)c2Br)c(Br)c(Br)c1Br`, the Potency result in experiment [1], in [2], in experiment [3], in experiment [4], in experiment [9] and in experiment [5] was “inactive” each time. In addition, the Potency entry in [7], in experiment [8] and in experiment [10] was “inactive” throughout.
For the compound `OC(CCl)CCl`, the Potency result in experiment [1], in experiment [2], in [3], in experiment [4], in experiment [9] and in experiment [5] was “inactive” each time. Moreover, the Potency entry in experiment [6], in experiment [7], in experiment [8] and in experiment [10] was “inactive” throughout.
For `CC(C)Oc1ccc2c(=O)c(-c3ccccc3)coc2c1`, the Potency entry in experiment [1], in experiment [3], in experiment [4], in experiment [9], in experiment [5] and in experiment [7] was “inactive” each time. Further, the Potency entry in [8] and in experiment [10] was “inactive” in each case. The Potency in [2] is 2.11 µM (active) and 4.73 µM (active).
Turning to `O=C(O)c1ccccc1Nc1cccc(C(F)(F)F)c1`, the Potency entry in experiment [1], in experiment [2], in experiment [3], in experiment [4], in [5] and in experiment [7] was “inactive” each time. Further, the Potency result in experiment [8] and in [10] was “inactive” in each case. Also, the Potency in experiment [6] is 54.5 µM (active).
As for `CC(=O)O[C@]1(C(C)=O)CC[C@H]2[C@@H]3C=C(Cl)C4=CC(=O)[C@@H]5C[C@@H]5[C@]4(C)[C@H]3CC[C@@]21C`, the Potency result in experiment [1], in [2], in experiment [3], in experiment [4], in [7] and in [8] was “inactive” in each case. Also, the Potency entry in experiment [10] is “inactive”. Besides, in [6], the Potency was 30.6 µM (active).
On to `CC(=O)CC/C=C(\C)CCC=C(C)C`, for which the Potency entry in [1], in [2], in experiment [3], in experiment [4], in experiment [9] and in [5] was “inactive” each time. Further, the Potency result in experiment [6], in experiment [7], in experiment [8] and in experiment [10] was “inactive” in each case.
For the compound `CCC(C)OC(=O)c1ccc(O)cc1` (stereo unspecified), the Potency result in experiment [1], in experiment [2], in experiment [3], in [4], in [9] and in experiment [5] was “inactive” each time. In addition, the Potency entry in experiment [6], in [7], in experiment [8] and in experiment [10] was “inactive” in each case.
Consider `c1ccc2sc(SSN3CCOCC3)nc2c1`, for which the Potency in experiment [1] was 6.84 µM (active); in experiment [2] it was 30.6 µM (active); in [4], 5.48 µM (active). Further, the Potency entry in experiment [3], in experiment [5] and in experiment [8] was “inactive” in each case.
As to `C[C@]12CC[C@H]3[C@@H](CCC4=CC(=O)CC[C@@]43C)[C@@H]1CC[C@@H]2C(=O)CO`, the Potency result in experiment [1], in experiment [2], in [3], in experiment [4], in experiment [5] and in [7] was “inactive” each time. Also, the Potency entry in experiment [8] and in experiment [10] was “inactive” each time.
As for `CCCC(=O)O`, the Potency result in experiment [1], in experiment [2], in [3], in experiment [4], in experiment [5] and in experiment [6] was “inactive” in each case. Besides, the Potency result in experiment [7], in experiment [8] and in [10] was “inactive” each time.
As for `c1cc(-c2ccncc2)ccn1`, the Potency entry in [1], in [2], in experiment [3], in experiment [4], in experiment [9] and in [5] was “inactive” in each case. Further, the Potency result in experiment [7], in experiment [8] and in experiment [10] was “inactive” in each case.
On to `Nc1ccc(Cl)cc1Cl`, for which the Potency result in experiment [1], in experiment [2], in experiment [3], in experiment [4], in experiment [9] and in experiment [5] was “inactive” in each case. For the same compound, the Potency entry in experiment [6], in experiment [7], in experiment [8] and in experiment [10] was “inactive” throughout.
For the compound `S=C(NC1CCCCC1)NC1CCCCC1`, the Potency result in experiment [1], in [2], in experiment [4], in experiment [9], in [5] and in experiment [7] was “inactive” throughout. Further, the Potency result in [3] was “inactive and 17.2 µM (active)”; in experiment [6], 34.4 µM (active); in experiment [10], 9.23 µM (active) and 13.8 µM (active).
In the case of `CC(=O)C1(C)CC2=C(CCCC2(C)C)CC1C` (stereo unspecified), the Potency result in [1], in experiment [2], in experiment [3], in experiment [4], in experiment [9] and in [5] was “inactive” throughout. The Potency result in [6], in [7], in experiment [8] and in experiment [10] was “inactive” throughout.
For the compound `Nc1ccccc1N`, the Potency result in experiment [1], in [4], in experiment [5], in experiment [7], in [8] and in experiment [10] was “inactive” throughout. The Potency was 27.9 µM (active) and 19.8 µM (active) in experiment [2]; 19.8 µM (active) in [3]; 0.788 µM (active) in experiment [6].
As for `CC(C)(C)NC(=O)[C@H]1CC[C@H]2[C@@H]3CC[C@H]4NC(=O)C=C[C@]4(C)[C@H]3CC[C@]12C`, the Potency result in [1], in experiment [2], in experiment [3], in [4], in experiment [5] and in [7] was “inactive” in each case. Further, the Potency result in experiment [8] and in [10] was “inactive” throughout. Also, the Potency in experiment [6] is 53.9 µM (active).
For the compound `c1ccncc1`, the Potency entry in [1], in experiment [2], in experiment [3], in experiment [4], in experiment [5] and in [6] was “inactive” in each case. Further, the Potency entry in experiment [7], in experiment [8] and in [10] was “inactive” throughout.
As to `c1ccc(Nc2ccccc2)cc1`, the Potency entry in [1], in [2], in experiment [3], in experiment [4], in experiment [9] and in experiment [5] was “inactive” in each case. For the same compound, the Potency entry in experiment [6], in [7], in [8] and in experiment [10] was “inactive” in each case.
On to `CC(=O)c1ccccn1`, for which the Potency result in experiment [1], in experiment [2], in experiment [3], in experiment [4], in experiment [9] and in [5] was “inactive” throughout. For the same compound, the Potency result in experiment [6], in [7], in experiment [8] and in experiment [10] was “inactive” each time.

These data come from PubChem BioAssay (Tox21).
